Screens (PubChem BioAssay)
Rows were chosen to be rich in hits. Some 9.8% of all compounds tested hit in one or more screens of this group.
CBFb-RUNX1 inh: inhibitors of human CBF-beta and RUNX1 interaction. AID 1477. Potency, µM (series often up to 59.8 µM), most hits filed as inhibitors. 230,000 tested, under 10 active. AlphaScreen CBFb-His/RUNX1-biotin binding, biochemical
Target sequence (Q01196 whole entry, looked up): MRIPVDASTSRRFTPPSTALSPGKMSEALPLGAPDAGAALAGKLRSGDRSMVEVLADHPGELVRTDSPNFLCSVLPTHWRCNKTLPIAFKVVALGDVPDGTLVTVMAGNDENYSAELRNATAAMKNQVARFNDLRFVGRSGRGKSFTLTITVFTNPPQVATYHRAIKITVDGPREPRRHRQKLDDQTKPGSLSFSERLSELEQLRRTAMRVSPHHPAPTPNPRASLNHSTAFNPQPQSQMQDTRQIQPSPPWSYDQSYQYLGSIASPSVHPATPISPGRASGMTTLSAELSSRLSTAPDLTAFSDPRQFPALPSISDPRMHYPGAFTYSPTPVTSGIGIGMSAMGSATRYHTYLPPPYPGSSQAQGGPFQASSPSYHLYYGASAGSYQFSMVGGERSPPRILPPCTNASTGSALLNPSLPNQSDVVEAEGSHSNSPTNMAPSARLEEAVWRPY
Target sequence (Q13951 whole entry, looked up): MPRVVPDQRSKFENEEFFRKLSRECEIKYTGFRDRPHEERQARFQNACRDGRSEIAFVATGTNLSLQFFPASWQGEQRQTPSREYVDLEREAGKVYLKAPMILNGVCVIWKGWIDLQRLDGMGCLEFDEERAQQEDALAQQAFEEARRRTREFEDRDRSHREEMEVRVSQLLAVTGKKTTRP
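Interaction loss through any mechanism counts as activity. Pre-formed complex of His-CBF-beta and biotin-RUNX1 (30 nM apiece) is incubated with compound 15 min, then with 50 ng nickel and 50 ng streptavidin beads for 90 min before AlphaScreen detection.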
JMJD2E inh: JMJD2E (human) inhibition | actives 1.6% (n = 230,000) | JMJD2E catalytic domain, FDH-coupled NADH fluorescence (FDH is formaldehyde dehydrogenase) | Potency, µM (highest dose often 57.1 µM), actives largely listed as inhibitors; active = well fitted inhibition curve with a large enough effect, not every such curve was filed as active; inconclusive = small, poorly fitted or top-dose-only effect, or another doubt; inactive = no such curve, though single readings can be large or run the other way; note: nearly all actives have a fitted effect of over 50% in size
ALDH1A1 inh: blocks purified human ALDH1A1 activity; P00352; Potency, µM (titrated, usually from 75.3 µM), most hits filed as inhibitors; actives 7.3% (n = 220,000); Purified ALDH1A1, NADH fluorescence, propionaldehyde substrate; active = well fitted inhibition curve with a large enough effect, not every such curve was filed as active; inconclusive = small, poorly fitted or top-dose-only effect, or another doubt; inactive = no such curve, though single readings can be large or run the other way
HttQ103 aggreg: mutant huntingtin aggregation inhibition; PC12 HttQ103-GFP aggregates, Acumen cytometry, 40 h; Potency, µM (titrated, usually from 46.1 µM), hits mostly inhibitors; actives 1.1% (n = 220,000); note: nearly all actives have a fitted effect of over 60% in size
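Multiplexed with ATP-based cell death, this channel scores GFP aggregates in PC12 cells expressing inducible HTTex1-Q103-GFP. Induction used 100 nM tebufenozide; compounds were tested in concentration series.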
HPGD block: HPGD (human) dehydrogenase inhibition. purified HPGD, NADH fluorescence kinetic, PGE2 substrate. Potency, µM, usual class: inhibitors. actives 4.3% (n = 150,000). AID 894; active = well fitted inhibition curve with a large enough effect, not every such curve was filed as active; inconclusive = small, poorly fitted or top-dose-only effect, or another doubt; inactive = no such curve, though single readings can be large or run the other way
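20 nM HPGD preincubated 15 min at room temperature with compound in 50 mM Tris-HCl pH 8, 0.01% Tween 20. Started with 1 mM NAD+ and 30 uM prostaglandin E2; NADH fluorescence (360/450 nm) read 5 times over 30-s intervals, last minus first.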
HTT cytoprotect: Huntington cell model cytoprotection by ATP luminescence. PC12 HTT-Q103 induced, cytoprotection, ATP luminescence, 40 h. Potency, µM (highest dose often 56.4 µM), usual class: activators. actives 0.14% (n = 230,000). AID 1471; note: nearly all actives have a fitted effect of over 45% in size
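Huntington model: PC12 line, ecdysone-inducible HTTQ103 exon1–GFP, tebufenozide 100 nM. Test articles in a dose series. Endpoint luminescence from cellular ATP.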
Numbers stand for hits; i = inactive; ? = inconclusive; nt = no result shown; ! = a repeat was not active; [ ] = remark or other dose. Unless noted, calls come from the whole dose curve; as a rule, active = well fitted curve in the direction sought with a large enough effect; inconclusive = small, poorly fitted or top-dose-only effect, or another doubt; inactive = no such curve, though single readings can be large; an effect the other way counts as inactive or inconclusive.

SMILES	CBFb-RUNX1 inh	JMJD2E inh	ALDH1A1 inh	HttQ103 aggreg	HPGD block	HTT cytoprotect
NC(=O)C1(NC(=O)[C@@H]2CC3(CC(c4cccc(NC(=O)[C@@H]5CCC(=O)N5)c4)=NO3)CN2C(=O)c2cnccn2)CC1 (some centres undefined)	i	i	22µM	i	i	i
C[C@]12CC[C@H]3c4ccc(O)cc4CC[C@@H]3[C@H]1CC[C@@H]2OC(=O)CCc1ccccc1	nt	nt	i[13.5 µM]	nt	i	i[10 µM]
COc1cc(C(=O)N2CCN(Cc3ccccc3C(F)(F)F)CC2)cc(OC)c1OC	i	i	?	i	i	i
COC(=O)c1ccccc1NC(=O)/C=C/c1ccco1	i	i	25µM	i	i	i[1.9 µM]
COc1ccc(S(=O)(=O)NCCC(=O)NCc2ccccc2)cc1	i	i	25.1µM	i	nt	i
CCOC(=O)Cn1c(C)[n+](CC(=O)c2ccccc2)c2ccccc21	i	i	nt	i[9.22 µM]	nt	i[10 µM]
O=[N+]([O-])c1ccc(C[n+]2cccc3c4ccccc4ccc32)cc1	i	?	i	i	nt	?
Cc1ccc2nc3ccc(N4CCCCCCC4)nn3c(=O)c2c1	i	i	10µM	i	i	i
O=C(c1ccc(CN2CCc3ccccc3C2)cc1)N1CCCCC1	i	i	?	i	2.51µM	i
CN(C)/C=N/C(=S)Nc1ccc(Br)cc1F	i	i	22µM	i	i	i
O=C(Oc1ccc2c(c1)OCO2)c1cc2c(s1)CCC2	?	?	i	i	22.4µM	i
COc1cc(/C=N/NC(=O)C(=O)/C=C2\NC3(CCCC3)Cc3ccccc32)ccc1O	?	i	i	i	i	i[1.9 µM]
COc1ccccc1CNC(=O)c1ccc(OCC2CCCO2)cc1 (centres undefined)	i	i	i	i	i	i[10 µM]
O=C1/C(=C/c2cccnc2)Oc2cc(OS(=O)(=O)c3ccc(Cl)cc3)ccc21	i	i	1.6µM	i[9.22 µM]	i	i
COc1ccc(N/C(C)=C2/C(=O)C(=O)N(CCO)C2c2ccc([N+](=O)[O-])cc2)cc1 (centres undefined)	i	i	11µM	i	i	i
CSc1nsc(/C=C/Nc2ccc(Cl)cc2)c1C#N	i	i	7.94µM	i	i	i
COc1ccc(C(NC(=O)C(C)C)c2ccc3cccnc3c2O)cc1 (centres undefined)	?	28.2µM	nt	i[9.22 µM]	nt	i[10 µM]
COC(=O)[C@@H]1C=C[C@H](C)[C@H](CCOc2ccccc2)O1	i	i	i	nt	i	i
Cc1ccc(-c2ccc(=O)n(CC(=O)NCc3ccc(F)cc3)n2)cc1	i	?	i	i	nt	i
Cn1nc(C(=O)Nc2nnc(C3CC3)s2)c2ccccc2c1=O	i	i	13µM	i	nt	i
Cc1ccc(C(=O)NC(=S)Nc2ccc(N3CCOCC3)cc2)c(C)c1	i	i	31.6µM	i	nt	i
O=C(COc1ccc(/C=N/NS(=O)(=O)c2ccccc2)cc1)Nc1ccc(F)cc1	i	i	i	i	nt	i
C=CCN1C(=O)/C(=C/c2ccc(N(C)C)cc2)S/C1=N\c1nnc(CC)s1	i	i	?	i	i	i
CC(C)OCc1c(C(=O)Nc2nccs2)oc2ccccc12	i	?	i	i	nt	i
CC1=NCCN1S(=O)(=O)c1c(C(C)C)cc(C(C)C)cc1C(C)C	i	i	2.2µM	i[9.22 µM]	nt	i[10 µM]
SMILES	CBFb-RUNX1 inh	JMJD2E inh	ALDH1A1 inh	HttQ103 aggreg	HPGD block	HTT cytoprotect
COc1cc2[nH]c(=S)n(Cc3ccccc3)c(=O)c2cc1OC	i	i	4.5µM	i	nt	i
O=[N+]([O-])c1ccc(-c2ccc(/C=N/O)o2)cc1	i	i	nt	i[9.22 µM]	nt	i[10 µM]
c1ccc(Nc2nc(NCC3CCCO3)c3ccccc3n2)cc1 (centres undefined)	i	?	?	?	nt	i
Cc1nnc(NC(=O)CSc2n[nH]c(-c3ccccc3)n2)s1	i	i	?	i[9.22 µM]	nt	i[10 µM]
COc1cc2c(c(OC)c1OC)-c1c(cc(OC)c(OC)c1OC)CC(C)C(C)C2 (centres undefined)	i	nt	nt	nt	nt	nt
COc1ccc(-c2nn(-c3ccccc3C)cc2CNCc2cccnc2)cc1F	i	?	i	i[9.22 µM]	nt	i[10 µM]
COCCOC(=O)C1=C(C)OC(N)=C(C#N)C1c1ccc2c(c1)OCO2 (centres undefined)	i	?	12.6µM	?	31.6µM	i
COc1ncc2nc(-c3ccc(F)cc3)c(=O)n(CCC#N)c2n1	nt	nt	?	nt	?	i
COc1ccc(NC(=O)c2cc(S(=O)(=O)N3CCCC3)oc2C)cc1	i	i	nt	i[9.22 µM]	nt	i[10 µM]
COc1ccc(CCN(C)S(=O)(=O)c2ccc(Cl)nc2)cc1OC	i	i	?	i	nt	i
Cn1cccc1C(=O)N1CCC[C@@]2(CCN(Cc3cc(C(F)(F)F)cc(C(F)(F)F)c3)C2)C1	nt	nt	i	nt	i	i
CCOC(=O)C1CCCN(Cc2ccc3c(c2)OCO3)C1 (centres undefined)	i	i	13µM	i	i	i[0.074 µM]
CCc1ccc[n+](-c2[nH]c(=O)sc2/C=N/N=C(\N)[O-])c1	i	i	nt	i[9.22 µM]	nt	i[10 µM]
COCCC1CCCCN1C(=O)c1cccc(OC2CCN(C3CCCC3)CC2)c1 (centres undefined)	i	i	i	i[9.22 µM]	nt	i[10 µM]
Cc1ccc(SCC(=O)NCC(C)C)cc1	i	i	i	i	16µM	i
COc1ccc(NS(=O)(=O)c2cc(S(C)(=O)=O)ccc2C)cc1	i	i	28µM	i	i	i[10 µM]
CCC/C=C(\CCC)C(NC(=O)c1ccc(C(F)(F)F)cc1)c1ccc(C(F)(F)F)cc1 (centres undefined)	i	i	i	nt	i	i
O=C(Nc1ccc(F)cc1)Nc1nnc(-c2ccncc2)s1	i	i	i	11.2µM	i	i
COc1ccccc1C(=O)CSc1n[nH]c(N)n1	i	?	11µM	i	i	i
NC(=O)Nc1ccc(Cl)cc1	i	i	nt	i[9.22 µM]	nt	i[10 µM]
COc1nccnc1NS(=O)(=O)c1ccc(NC(=S)NC(=O)c2ccc(F)cc2)cc1	i	i	14µM	i	i	i[10 µM]
Cc1ccc(S(=O)(=O)N/N=C/c2ccc(OCC(=O)Nc3ccccc3Cl)cc2)cc1	i	i	i	i	14.1µM	i
c1ccc(Cn2c(NCc3ccncc3)nc3ccccc32)cc1	i	i	25µM	i[9.22 µM]	nt	i[10 µM]
Cn1ccc(CC(=O)N2CCC(N3CCC(C(=O)N4CCCC4)CC3)CC2)c1	i	i	nt	i[9.22 µM]	nt	i[10 µM]
S=c1[nH]nc(-c2cccnc2)n1-c1ccccc1	i	i	7.9µM	i	i	i[10 µM]
O=C(C1CC1)N1CCN(C(c2ccccc2)c2ccccc2)CC1	i	i	1.12µM	i	i	i
CC(=O)Nc1ccc(S(=O)(=O)N2CCSC2C(=O)O)cc1 (centres undefined)	i	i	18µM	i[9.22 µM]	i	i
COc1cc(C(=O)NC(=S)Nc2ccccc2[N+](=O)[O-])cc(OC)c1OC	i	i	17.8µM	i	nt	i
